Measured values published in PubChem BioAssay (Tox21).
Values without a mark were called inactive. Records with an inconclusive call do not appear. Entries that show only a call come without a potency. Active and inactive are the calls of the source. Calls follow the shape of the dose curve; as a rule, active = well fitted curve in the direction sought with a large enough effect in the repeat runs; inconclusive = weak or mixed curves; inactive = no such curve, though single readings can be large; an effect the other way counts as inactive or inconclusive.

Tests used:
[1] = Human pregnane X receptor (PXR) small molecule agonists, qHTS cell viability counter screen (AID 1346977); also: nearly all actives have a fitted effect of over 50% in size; also: potency is read from the fitted curve at half-maximal effect
Summary of the method: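 PXR-Luc HepG2 cells (2,000/well, 5% charcoal-stripped FBS) preincubated 5 hr, then exposed to compounds 24 hr at 37 C. Viability read in the same wells by CellTiter-Fluor fluorescence, reagent added at 23 hr, 1 hr incubation.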

[2] = Caspase-3/7 induction in CHO-K1 cells by small molecules, qHTS cell viability counter screen (AID 1346979); also: nearly all actives have a fitted effect of over 35% in size; also: potency is read from the fitted curve at half-maximal effect
Summary of the method: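 Wild-type CHO-K1 cells (1,500/well) treated with compound after 5 h plating; after 16 h at 37C, viability read as CellTiter-Fluor fluorescence following 1 h reagent incubation, in the same wells as the caspase read.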

[3] = Caspase-3/7 induction in CHO-K1 cells by small molecules, qHTS assay (AID 1346980); also: nearly all actives have a fitted effect of over 15% in size
Summary of the method: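 Wild-type cells were seeded at 1,500 per well and settled 5 hr at 37 C, 5% CO2, then exposed to DMSO-dissolved compounds for 17 hr. Caspase-Glo 3/7 reagent was added, and luminescence was read after 30min at room temperature.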

[4] = Caspase-3/7 induction in HepG2 cells by small molecules, qHTS cell viability counter screen (AID 1346981); also: series mostly up to about 92 µM; nearly all actives have a fitted effect of over 30% in size
Summary of the method: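 In this quantitative HTS counter screen, compounds delivered in DMSO were left on unmodified HepG2 cells for 16 hr at 37 C. Viability was then determined fluorometrically with CellTiter-Fluor, in parallel with caspase-3/7 induction in the same wells.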

[5] = target: Nuclear receptor subfamily 1 group I member 2 (Homo sapiens) (UniProt O75469); test: Human pregnane X receptor (PXR) small molecule agonists, qHTS assay (AID 1346982); also: nearly all actives have a fitted effect of over 35% in size; also: potency is read from the fitted curve at half-maximal effect
Summary of the method: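 Reporter HepG2 cells expressing PXR-Luc are cultured in charcoal-stripped FBS (5%), treated with compounds for 24 hr at 37 C, and assayed by ONE-Glo luminescence after 30 min at room temperature.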

[6] = target: Cytochrome P450 2D6 (Homo sapiens) (UniProt P10635); test: Cytochrome P450 Family 2 Subfamily D Member 6 (CYP2D6) small molecule antagonists: luciferase reporter qHTS assay (AID 1671196); also: nearly all actives have a fitted effect of over 50% in size; also: potency is read from the fitted curve at half-maximal effect
Summary of the method: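 Test chemicals meet CYP2D6 plus proluciferin substrate (10 min, RT); NADPH regenerating solution then drives turnover for 1 h. Detection reagent halts the reaction; luminescence measured after 20 min.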

[7] = target: Cytochrome P450 1A2 (Homo sapiens) (UniProt P05177); test: Cytochrome P450 Family 1 Subfamily A Member 2 (CYP1A2) small molecule antagonists: luciferase reporter qHTS assay (AID 1671199); also: nearly all actives have a fitted effect of over 50% in size; also: potency is read from the fitted curve at half-maximal effect
Summary of the method: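 Steps: enzyme-substrate mix dispensed; test compounds and furafylline control pinned in; 10 min room temperature; NADPH regeneration solution added, 1 h; reaction stopped with luciferin detection reagent; luminescence read after 20 min.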

[8] = target: Voltage-gated inwardly rectifying potassium channel KCNH2 (Homo sapiens) (UniProt Q12809); test: Human Ether-a-go-go-Related Gene (hERG) channel small molecule antagonists: fluorescence cell-based qHTS assay (AID 1671200); also: nearly all actives have a fitted effect of over 50% in size; also: potency is read from the fitted curve at half-maximal effect
Summary of the method: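 hERG-U2OS cells plated overnight at 37 C, loaded with FluxOR II dye 1 h at RT in dark; after 10 min, thallium stimulus added. Fluorescence (480/540 nm) read kinetically for 2 min at 1 s intervals.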

[9] = target: Cytochrome P450 3A4 (Homo sapiens) (UniProt P08684); test: Cytochrome P450 Family 3 Subfamily A Member 4 (CYP3A4) small molecule antagonists: luciferase reporter qHTS assay (AID 1671201)
Summary of the method: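 P450-Glo CYP3A4 luminescent assay: compounds preincubated 10 min at room temperature with enzyme and proluciferin substrate, NADPH regeneration added, 1 h room-temperature reaction, stopped with luciferin detection reagent; luminescence read after 20 min. Ketoconazole positive control.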

[10] = Caspase-3/7 induction in HepG2 cells by small molecules, qHTS assay (AID 1346978); also: nearly all actives have a fitted effect of over 15% in size
Summary of the method: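 Wild-type HepG2 cells (2,000/well) were settled 5 h at 37 C, 5% CO2, then exposed to compounds in DMSO for 17 h. Caspase-3/7 activity was read by luminescence 30 min after adding Caspase-Glo 3/7 reagent at room temperature.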

[11] = target: Cytochrome P450 2C19 (Homo sapiens) (UniProt P33261); test: Cytochrome P450 Family 2 Subfamily C Member 19 (CYP2C19) small molecule antagonists: luciferase reporter qHTS assay (AID 1671197); also: nearly all actives have a fitted effect of over 65% in size; also: potency is read from the fitted curve at half-maximal effect
Summary of the method: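 P450-Glo CYP2C19 system: enzyme-substrate mix with compound 10 min at room temperature, then NADPH regeneration solution, 1 h at 37C. Proluciferin-to-luciferin conversion detected by luminescence after 20 min with detection reagent; ketoconazole as positive control.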

[12] = target: Cytochrome P450 2C9 (Homo sapiens) (UniProt P11712); test: Cytochrome P450 Family 2 Subfamily C Member 9 (CYP2C9) small molecule antagonists: luciferase reporter qHTS assay (AID 1671198); also: nearly all actives have a fitted effect of over 50% in size; also: potency is read from the fitted curve at half-maximal effect
Summary of the method: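 CYP2C9 activity was measured with a P450-Glo proluciferin substrate. Enzyme–substrate mix was held with compound for 10 min at room temperature, then NADPH regeneration solution was added for 1 h at 37C. Luciferin product was read as luminescence.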

[13] = target: Nuclear receptor subfamily 1 group I member 2 (Rattus norvegicus) (UniProt Q9R1A7); test: Rat pregnane X receptor (rPXR) activation by small molecules, qHTS assay (AID 1346983); settings: rPXR luciferase reporter cells, One-Glo luminescence, 24 h; max activation: stronger effect = higher value; also: nearly all actives have a fitted effect of over 20% in size; also: potency is read from the fitted curve at half-maximal effect
Summary of the method: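 Cell-based rPXR luciferase reporter assay, 2,000 cells per well, rested 5hr at 37 C before compound addition in DMSO, then 24 hr at 37 C. One-Glo reagent was added and luminescence read after 30 min at room temperature.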

[14] = target: Nuclear receptor subfamily 1 group I member 2 (Homo sapiens) (UniProt O75469); test: CYP3A4 induction through human pregnane X receptor (PXR) by small molecules, qHTS assay (AID 1346984); also: potency is read from the fitted curve at half-maximal effect; nearly all actives have a fitted effect of over 40% in size
Summary of the method: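 Induction measured in HepG2-based DPX-2 cells co-expressing human PXR and a CYP3A4 promoter-driven luciferase. After a 24-hour compound exposure, cells received CYP3A4 luciferin substrate at 3uM final for 3 hours, and light output was then recorded.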

[15] = target: Nuclear receptor subfamily 1 group I member 2 (Homo sapiens) (UniProt O75469); test: Human pregnane X receptor (PXR) activation by small molecules, qHTS assay (AID 1346985); also: nearly all actives have a fitted effect of over 40% in size
Summary of the method: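 DPX-2 cells (HepG2 co-transfected with a PXR response element and a CYP3A4-promoter luciferase construct) were seeded at 2,000 per well, rested 5 hr at 37C, then exposed to DMSO-dissolved compounds for 24 hr. Activation was read as luciferase luminescence.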

Cytochrome P450 2C9 (Homo sapiens), sequence (P11712 whole entry, looked up): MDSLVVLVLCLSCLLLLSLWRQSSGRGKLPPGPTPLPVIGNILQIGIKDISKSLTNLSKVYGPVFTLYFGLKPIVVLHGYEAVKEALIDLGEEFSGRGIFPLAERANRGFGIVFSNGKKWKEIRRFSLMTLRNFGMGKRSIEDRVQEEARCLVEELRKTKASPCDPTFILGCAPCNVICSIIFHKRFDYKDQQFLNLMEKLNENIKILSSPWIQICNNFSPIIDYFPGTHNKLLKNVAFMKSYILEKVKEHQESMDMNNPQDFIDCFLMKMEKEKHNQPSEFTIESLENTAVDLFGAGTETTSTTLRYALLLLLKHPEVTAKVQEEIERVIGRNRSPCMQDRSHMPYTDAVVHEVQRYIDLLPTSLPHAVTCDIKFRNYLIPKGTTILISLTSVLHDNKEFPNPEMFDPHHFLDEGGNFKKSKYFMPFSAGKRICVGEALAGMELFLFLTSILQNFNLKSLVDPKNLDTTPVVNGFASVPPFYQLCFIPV
Cytochrome P450 1A2 (Homo sapiens), sequence (P05177 whole entry, looked up): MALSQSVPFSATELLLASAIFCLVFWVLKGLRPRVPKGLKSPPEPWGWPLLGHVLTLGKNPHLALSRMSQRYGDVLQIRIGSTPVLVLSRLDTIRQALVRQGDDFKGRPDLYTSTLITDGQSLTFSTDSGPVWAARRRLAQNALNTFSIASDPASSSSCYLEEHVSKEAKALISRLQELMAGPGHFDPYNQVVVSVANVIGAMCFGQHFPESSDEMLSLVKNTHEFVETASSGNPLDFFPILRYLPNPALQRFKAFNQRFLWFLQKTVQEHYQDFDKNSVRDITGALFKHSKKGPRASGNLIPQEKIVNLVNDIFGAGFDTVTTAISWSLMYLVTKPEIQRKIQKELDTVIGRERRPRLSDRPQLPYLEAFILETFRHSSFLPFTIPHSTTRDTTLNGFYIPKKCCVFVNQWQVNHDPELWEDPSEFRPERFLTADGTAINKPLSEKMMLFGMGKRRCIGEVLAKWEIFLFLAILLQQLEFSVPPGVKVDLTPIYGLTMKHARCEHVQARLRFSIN
Cytochrome P450 2C19 (Homo sapiens), sequence (P33261 whole entry, looked up): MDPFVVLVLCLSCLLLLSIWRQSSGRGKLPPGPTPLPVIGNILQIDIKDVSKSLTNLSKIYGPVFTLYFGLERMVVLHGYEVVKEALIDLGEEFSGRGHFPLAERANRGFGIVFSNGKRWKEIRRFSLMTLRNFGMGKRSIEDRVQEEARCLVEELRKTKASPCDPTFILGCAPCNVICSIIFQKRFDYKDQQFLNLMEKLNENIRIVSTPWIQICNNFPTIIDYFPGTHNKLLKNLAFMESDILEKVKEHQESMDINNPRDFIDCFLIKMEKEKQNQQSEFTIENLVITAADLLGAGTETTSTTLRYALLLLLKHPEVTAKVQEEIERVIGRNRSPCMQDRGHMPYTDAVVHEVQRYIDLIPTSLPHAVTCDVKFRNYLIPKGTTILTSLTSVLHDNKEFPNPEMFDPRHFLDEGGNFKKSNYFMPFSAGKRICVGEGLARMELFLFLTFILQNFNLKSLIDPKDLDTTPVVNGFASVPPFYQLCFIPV
Nuclear receptor subfamily 1 group I member 2 (Homo sapiens), sequence (O75469 whole entry, looked up): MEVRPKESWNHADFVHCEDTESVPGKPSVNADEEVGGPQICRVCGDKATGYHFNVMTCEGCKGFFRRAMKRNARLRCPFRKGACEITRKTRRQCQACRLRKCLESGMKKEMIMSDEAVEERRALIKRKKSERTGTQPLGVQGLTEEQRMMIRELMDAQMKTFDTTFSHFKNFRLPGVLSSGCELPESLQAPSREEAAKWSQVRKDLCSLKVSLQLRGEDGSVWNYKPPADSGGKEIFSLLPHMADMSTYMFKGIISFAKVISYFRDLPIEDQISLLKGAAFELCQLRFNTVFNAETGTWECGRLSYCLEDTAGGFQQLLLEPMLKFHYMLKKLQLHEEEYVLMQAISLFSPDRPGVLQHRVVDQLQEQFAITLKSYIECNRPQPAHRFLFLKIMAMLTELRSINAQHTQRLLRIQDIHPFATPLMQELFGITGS
Cytochrome P450 3A4 (Homo sapiens), sequence (P08684 whole entry, looked up): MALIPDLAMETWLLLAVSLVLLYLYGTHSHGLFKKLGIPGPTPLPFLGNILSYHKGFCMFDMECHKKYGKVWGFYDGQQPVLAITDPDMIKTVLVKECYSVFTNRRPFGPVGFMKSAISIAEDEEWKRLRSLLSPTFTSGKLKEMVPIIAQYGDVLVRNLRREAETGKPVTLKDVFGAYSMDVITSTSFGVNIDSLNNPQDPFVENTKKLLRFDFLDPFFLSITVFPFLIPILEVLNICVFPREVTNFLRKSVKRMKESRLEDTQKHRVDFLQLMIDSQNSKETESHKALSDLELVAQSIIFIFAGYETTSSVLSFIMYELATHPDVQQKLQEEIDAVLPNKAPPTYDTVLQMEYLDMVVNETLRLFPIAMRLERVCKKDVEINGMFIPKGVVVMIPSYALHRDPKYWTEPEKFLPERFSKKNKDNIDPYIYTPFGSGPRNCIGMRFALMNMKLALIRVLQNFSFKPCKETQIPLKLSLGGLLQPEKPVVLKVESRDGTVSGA
Voltage-gated inwardly rectifying potassium channel KCNH2 (Homo sapiens), sequence (Q12809 whole entry, looked up): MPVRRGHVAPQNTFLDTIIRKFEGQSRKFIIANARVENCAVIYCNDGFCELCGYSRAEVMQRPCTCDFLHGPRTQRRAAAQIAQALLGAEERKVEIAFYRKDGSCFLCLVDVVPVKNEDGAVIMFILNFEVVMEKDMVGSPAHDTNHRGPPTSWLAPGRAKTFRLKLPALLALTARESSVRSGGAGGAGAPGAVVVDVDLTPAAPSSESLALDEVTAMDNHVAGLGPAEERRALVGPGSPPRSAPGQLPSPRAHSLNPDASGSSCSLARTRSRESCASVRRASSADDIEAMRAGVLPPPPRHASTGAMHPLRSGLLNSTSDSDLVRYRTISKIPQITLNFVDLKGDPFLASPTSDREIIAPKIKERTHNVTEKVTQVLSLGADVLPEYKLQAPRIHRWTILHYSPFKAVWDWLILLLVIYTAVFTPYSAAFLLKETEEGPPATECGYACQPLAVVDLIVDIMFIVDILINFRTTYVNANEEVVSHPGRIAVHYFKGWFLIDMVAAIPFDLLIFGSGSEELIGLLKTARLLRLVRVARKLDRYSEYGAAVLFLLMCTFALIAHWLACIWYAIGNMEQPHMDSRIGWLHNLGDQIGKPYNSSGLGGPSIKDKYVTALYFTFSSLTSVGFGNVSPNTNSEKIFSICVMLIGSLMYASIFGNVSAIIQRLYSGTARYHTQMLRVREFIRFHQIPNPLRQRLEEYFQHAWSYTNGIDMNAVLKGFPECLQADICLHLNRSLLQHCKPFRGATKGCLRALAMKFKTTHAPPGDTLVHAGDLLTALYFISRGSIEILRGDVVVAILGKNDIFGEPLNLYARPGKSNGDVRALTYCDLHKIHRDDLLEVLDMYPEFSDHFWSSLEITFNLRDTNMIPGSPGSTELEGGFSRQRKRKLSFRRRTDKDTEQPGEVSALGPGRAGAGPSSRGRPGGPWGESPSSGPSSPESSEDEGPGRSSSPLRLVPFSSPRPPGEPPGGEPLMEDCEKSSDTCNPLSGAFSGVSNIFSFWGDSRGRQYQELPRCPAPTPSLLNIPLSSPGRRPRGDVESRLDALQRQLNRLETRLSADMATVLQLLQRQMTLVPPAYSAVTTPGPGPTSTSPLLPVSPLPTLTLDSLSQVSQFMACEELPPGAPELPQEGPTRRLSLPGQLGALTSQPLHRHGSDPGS
Cytochrome P450 2D6 (Homo sapiens), sequence (P10635 whole entry, looked up): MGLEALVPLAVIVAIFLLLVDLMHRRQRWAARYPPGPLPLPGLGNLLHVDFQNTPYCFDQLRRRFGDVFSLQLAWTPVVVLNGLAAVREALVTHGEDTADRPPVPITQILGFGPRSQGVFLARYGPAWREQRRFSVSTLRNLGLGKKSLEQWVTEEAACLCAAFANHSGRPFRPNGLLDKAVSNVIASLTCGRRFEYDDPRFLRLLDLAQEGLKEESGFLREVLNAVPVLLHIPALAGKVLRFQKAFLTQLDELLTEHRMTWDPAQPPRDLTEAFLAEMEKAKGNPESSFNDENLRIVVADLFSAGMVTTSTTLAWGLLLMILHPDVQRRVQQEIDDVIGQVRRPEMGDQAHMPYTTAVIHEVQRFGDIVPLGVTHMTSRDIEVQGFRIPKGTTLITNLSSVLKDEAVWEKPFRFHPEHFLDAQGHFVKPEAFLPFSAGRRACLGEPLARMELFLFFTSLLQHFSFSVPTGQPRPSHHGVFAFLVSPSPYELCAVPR
Nuclear receptor subfamily 1 group I member 2 (Rattus norvegicus), sequence (Q9R1A7 whole entry, looked up): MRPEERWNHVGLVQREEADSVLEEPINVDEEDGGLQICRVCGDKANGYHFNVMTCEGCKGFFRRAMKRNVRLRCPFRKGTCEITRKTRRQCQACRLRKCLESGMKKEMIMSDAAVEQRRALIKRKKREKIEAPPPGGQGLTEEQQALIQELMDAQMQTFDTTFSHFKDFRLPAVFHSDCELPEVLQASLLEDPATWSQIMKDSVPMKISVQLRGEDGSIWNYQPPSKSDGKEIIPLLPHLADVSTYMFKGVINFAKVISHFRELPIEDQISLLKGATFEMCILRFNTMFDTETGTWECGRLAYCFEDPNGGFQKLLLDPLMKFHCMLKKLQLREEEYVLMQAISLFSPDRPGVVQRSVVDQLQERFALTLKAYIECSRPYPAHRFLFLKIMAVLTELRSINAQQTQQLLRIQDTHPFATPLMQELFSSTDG

| SMILES | Potency [1] | Potency [2] | Potency [3] | Potency [4] | Potency [5] | Potency [6] | Potency [7] | Potency [8] | Potency [9] | Potency [10] | Potency [11] | Potency [12] | max activation [13] | Potency [13] | Potency [14] | Potency [15] |
| --- | --- | --- | --- | --- | --- | --- | --- | --- | --- | --- | --- | --- | --- | --- | --- | --- |
| CCCCCCCCCCCCSC#N | inactive | inactive | inactive | inactive | inactive | inactive | 7.96 µM (active) | inactive | inactive |  |  |  |  |  |  |  |
| CCOc1ccc(NC(C)=O)cc1N | inactive | inactive | inactive | inactive | 31.1 µM (active) |  | 16.1 µM (active) | inactive |  | inactive | 36.1 µM (active) |  |  |  |  |  |
| O=C(O)c1cc(C(=O)O)c(C(=O)O)cc1C(=O)O |  | inactive | inactive | inactive | inactive | inactive | inactive |  | inactive | inactive | inactive | inactive |  |  |  |  |
| CCCCCCCCCCCC(=O)OCC | inactive | inactive | inactive | inactive | inactive | inactive | inactive | inactive | inactive | inactive | inactive |  |  |  |  |  |
| Nc1cccc2c(=O)[nH][nH]c(=O)c12 |  | inactive | inactive | inactive | inactive | 5.05 µM (active) |  |  | inactive | inactive | inactive | inactive |  |  |  |  |
| CCCCCCCCS | inactive | inactive | inactive | inactive | inactive | inactive | inactive | inactive | inactive | inactive | inactive | inactive |  |  |  |  |
| CC(Cc1ccccc1)(NC(=O)CN)c1ccccc1 (stereo unspecified) | inactive | inactive | inactive | inactive |  |  |  | inactive |  | inactive |  |  |  |  |  |  |
| CS(C)=O | inactive | inactive | inactive | inactive | inactive | inactive | inactive | inactive | inactive |  | inactive |  |  |  |  |  |
| CC1(C)C(=O)NC(=O)N1CO | inactive | inactive | inactive | inactive | inactive | inactive | inactive |  | inactive | inactive | inactive | inactive |  |  |  |  |
| Cc1ccc(NC(=O)c2ccc(CN3CCN(C)CC3)cc2)cc1Nc1nccc(-c2cccnc2)n1 | 23.7 µM (active) | 23.7 µM (active) | inactive |  |  | inactive | inactive |  |  | inactive | inactive | inactive | -10.6% |  |  |  |
| CC(C)(C)N | inactive | inactive | inactive | inactive | inactive | inactive | inactive | inactive | inactive | inactive | inactive | inactive |  |  |  |  |
| FC1(F)C(F)(F)C(F)(F)C2(F)C(F)(C1(F)F)C(F)(F)C(F)(F)C1(F)C(F)(F)C(F)(F)C(F)(F)C(F)(F)C12F (stereo unspecified) | inactive |  | inactive | inactive | inactive | inactive | inactive | inactive | inactive | inactive | inactive | inactive |  |  |  |  |
| O=[N+]([O-])c1cccc(I)c1 |  | inactive | inactive | inactive | inactive | inactive | 31.6 µM (active) | inactive | inactive | inactive | inactive | inactive |  |  |  |  |
| CCCc1nc(C)c2c(=O)[nH]c(-c3cc(S(=O)(=O)N4CCN(CC)CC4)ccc3OCC)nn12 |  | inactive | inactive | inactive |  | inactive | inactive | inactive |  | inactive | inactive |  |  | 3.55 µM (active) |  |  |
| O=C1c2ccccc2C(=O)c2c1ccc(O)c2O |  | 23.7 µM (active) | inactive |  | inactive |  | 25.7 µM (active) | inactive | inactive | inactive | inactive |  | 0.447% |  | 14.1 µM (active) | inactive |
| O=Cc1ccc([N+](=O)[O-])cc1 | inactive | inactive | inactive | inactive |  |  |  | inactive |  | inactive |  |  |  |  |  |  |
| CCCCOC(=O)C(C)Oc1ccc(Oc2ccc(C(F)(F)F)cn2)cc1 (stereo unspecified) | inactive | inactive | inactive | inactive | inactive |  | 22.4 µM (active) | 24.5 µM (active) | inactive | inactive | 50.2 µM (active) | 22.4 µM (active) |  |  |  |  |
| Cc1nc2sccn2c(=O)c1CCN1CCC(=C(c2ccc(F)cc2)c2ccc(F)cc2)CC1 |  | inactive | inactive | inactive | inactive | 15.5 µM (active) | inactive | 0.213 µM (active) | inactive | inactive |  |  |  |  |  |  |
| COC(=O)Cc1cccc2ccccc12 | inactive | inactive | inactive |  | inactive |  | 20 µM (active) | inactive | inactive | inactive | 79.6 µM (active) | inactive |  |  |  |  |
